# PubChem BioAssay (NCI)
# Where “and” joins values, the source holds several entries; their conditions need not be identical. Equal values may be shown once. This is part of a sample that, as a whole, favours compounds with a hit. Of some 83,000 tested, about 20% had one in any assay.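 Single-concentration screen, 48 h exposure, 96-well plates. Endpoint: percent growth. Below 10 = active.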 A number with no mark means an inactive call. Calls of active or inactive are those of the source.
# System: OVCAR-4 ovarian
# Test: NCI-60 one-dose screen, 48 h (100 = growth as untreated, 0 = no growth, -100 = all killed)
# Conditions: 10 µM unless noted
# Description: Growth inhibition of the OVCAR-4 human tumor cell line is measured as a screen for anti-cancer activity. Cells are grown in 96 well plates and exposed to the test compound for 48 hours. Compounds are tested at a single concentration, which is 10^-5 M for most compounds. The reported endpoint is percent growth (GI% or GIPRCNT), where numbers from 0 - 100% represent growth inhibition, and numbers from -100% - 0 represent cell death. For example, a value of 40 represents 60% growth inhibition. A value of 0 means no net growth occurred over the course of the experiment. A value of -40 indicates 40% of cells at the beginning of the experiment died by the end of the experiment. A value of -100 means all cells are dead at the end of the experiment.
# NCI-60 Human Tumor Cell Lines Screen was performed using the standard one-dose NCI protocol, which is described in more detail at https://dtp.cancer.gov/discovery_development/nci-60/default.htm.
# Compounds with GIPRCNT values below 10 were considered active. Activity score was based on GIPRCNT using the following formula: […]
# Score is 0 for GIPRCNT values of 100 or above, 50 for GIPRCNT values of 0, and 100 for GIPRCNT values of -100.
row,SMILES,growth
1,COC(=O)c1cccc(NC2=C(Cl)C(=O)C(C)=C(C)C2=O)c1,-36.7% (active)
2,COc1ccc(-c2cc(-c3ccc(N4CCOCC4)cc3)n3c(n2)nc2ccccc23)cc1OC,87.9%
3,O=c1c2ccccc2cc2n1CCN=C2c1ccccc1,97.7%
4,C=CCSC1=NC2C(N(CC)C(=O)N2CC)N1/N=C/C=C/c1ccccc1OC (stereo not given),79.9%
5,Brc1cccc(-c2cc(-c3ccc4c(c3)OC=CO4)[nH]n2)c1,82.1%
6,CN(C)CCNc1ccc2ncc(C#Cc3cncc(C(=O)Nc4ccc(CN5CCN(C)CC5)c(C(F)(F)F)c4)c3)n2n1,-10.1% (active)
7,COc1cc(/C=N\NC(=O)c2ccc3nc(-c4ccc(Br)cc4)[nH]c3c2)cc(OC)c1OC,74.1%
8,CCOc1cccc(/C(N)=N/C(N)=N/c2nc3ccccc3s2)c1,95.1%
9,Cc1ccc(NC2=C(Cl)C(=O)c3nc(C)ccc3C2=O)c(C)c1,-96.5% (active)
10,CCOC(=O)c1c(NC(=O)c2ccc(C(F)(F)F)cc2)sc2c3c(ccc12)OCN(C)C3,82.4%
11,CC(=C(c1ccc(OCCN(C)C)cc1)c1ccc(OCCN(C)C)cc1)c1ccc(Cl)cc1,-17.4% (active)
12,C=C(C)[C@@H]1CC[C@]2(C(=O)N3CCN(C)CC3)CC[C@]3(C)[C@H](CC[C@@H]4[C@@]5(C)CC[C@H](OP(=O)(OCC)OCC)C(C)(C)[C@@H]5CC[C@]43C)[C@@H]12,91.2%
13,C#CCOc1cccc(-c2nc(N)nc(Nc3ccccc3SSc3ccccc3Nc3nc(N)nc(-c4cccc(OCC#C)c4)n3)n2)c1,80.9%
14,CN(C)S(=O)(=O)c1ccc(-c2nc(C(Cl)Cl)nc3cc(-c4ccccc4)nn23)cc1,90.5%
15,COC(=O)c1ccc(NC2=C(Cl)C(=O)c3nc(C)ccc3C2=O)cc1,58.5%
16,Cc1nc(/N=C(N)/N=C(\N)c2cccc(Br)c2)sc1C,87.3%
17,COc1cc(-c2nc(-c3ccccc3)[nH]c2-c2ccnc(NCCCNS(=O)(=O)c3ccc(C(F)(F)F)cc3)n2)ccc1Cl,41.6% and 39.1%
18,O=C(CSc1cc[n+](CCCCO)c2ccccc12)n1ccc2ccccc21,105%
19,COc1ccc(N2CCN(C3=C(Cl)C(=O)c4ncccc4C3=O)CC2)cc1,48.2%
20,C=C(C)[C@@H]1CC[C@]2(COP(=O)(OCC)OCC)CC[C@]3(C)[C@H](CC[C@@H]4[C@@]5(C)CC[C@H](OP(=O)(OCC)OCC)C(C)(C)[C@@H]5CC[C@]43C)[C@@H]12,65.5%

row,SMILES,growth
1,C#CCN(C)CCCOc1ccc(NCc2ccc(C(=O)NO)cc2)cc1Cl,31.3%
2,Nc1nc(=O)n([C@H]2C[C@H](O)[C@@H](CO)O2)cc1C=O,78.1%
3,Cc1ccc(-c2csc(N/N=C/c3cccs3)n2)cc1,59.6%
4,C#C[C@]1(O)CC[C@H]2[C@@H]3CC=C4c5sc(N(C)c6ccccc6)nc5CC[C@]4(C)[C@H]3CC[C@@]21C,94%
5,CC1=C(C)C(=O)C(Nc2ccc3c(c2)OCCO3)=C(Br)C1=O,66.8%
6,O=C(/C=C/c1cccc(Br)c1)c1cccc(OCCCCOc2cccc(C(=O)/C=C/c3cccc(Br)c3)c2)c1,109%
7,C#CCN(C)CCCOc1ccc(NCc2ccc(/C=C/C(=O)NO)cc2)cc1Cl,22.4%
8,CC(C)C(/C=C/c1[nH]ncc1-c1cc(Cl)ccc1O)N1CCOCC1 (stereo not given),94.3%
9,COc1ccc(/C=N/NC(=O)c2c(N)nn(C)c2Nc2ccccc2)cc1,87%
10,CN1CCN(c2ccc(Nc3nc(NCCNS(=O)(=O)c4ccccc4)c4sccc4n3)cc2)CC1,92.5%
11,N#Cc1nc(-c2ccc(Cl)cc2)oc1N1CCC(S(=O)(=O)N2CCOCC2)CC1,100%
12,CCCCSC1=C(Cl)CN(c2ccc(Cl)cc2)C1=O,104%
13,CC(O)c1cccc(/C(N)=N/C(N)=N/c2nc3ccccc3s2)c1 (stereo not given),105%
14,O=C(Nc1cccc(Cl)c1)Nc1nc2cc([N+](=O)[O-])ccc2o1,3.58% (active)
15,C=C(C)[C@@H]1CC[C@]2(C(=O)NC3CCCCC3)CC[C@]3(C)[C@H](CC[C@@H]4[C@@]5(C)CC[C@H](N)C(C)(C)[C@@H]5CC[C@]43C)[C@@H]12,96.4%
16,Cc1ccc(NC(=O)/C=C/c2ccc(OCCCOc3ccc4c(C)cc(=O)oc4c3)cc2)cc1,19.9%
17,CCOC(=O)c1cccnc1Nc1ccc(NC(=O)Nc2ccc(Cl)c(C(F)(F)F)c2)cc1,42.8%
18,CCN(CC)CCOc1ccc(C(=C(C)c2ccc(OC)cc2)c2ccc(OCCN(CC)CC)cc2)cc1,-24.4% (active)
19,O=S(=O)(NCCCNc1nccc(-c2[nH]c(-c3ccccc3)nc2-c2ccc(F)c(O)c2)n1)c1cccc(F)c1,108%
20,O=C(CSc1nnc(-c2ccc(Cl)cc2)n1-c1ccccc1)Nc1cccc(F)c1,-46.4% (active)
